The text below walks through data of PubChem BioAssay.

“And” between values parts separate entries of the source, which are not always exact repeats. Equal entries are not always repeated. The source made the active and inactive calls. Unless noted, no rule for the calls is given here.

Experiment [1] is described as follows: liver-stage malaria parasite growth inhibition, primary screen, cell-based, HepG2, luciferase luminescence, HepG2 viability (AID 624349; in the data active = parasite load remaining mostly below about 12%, no sharp cut-off; inactive = mostly above about 10%;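 also: 100% = mean of DMSO negative control wells on the same plate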). Particulars: P. berghei liver stage in HepG2, luciferase luminescence, concentration not given here; parasite load remaining: stronger effect = lower value; viability: measured here: HepG2 viability without parasites.
Experiment [2] in a line: Cy5 fluorescence interference with SSB-bound oligo, artefact control for HCV NS3 helicase inhibitor project, biochemical, NIH Clinical Collection, E. coli SSB (AID 743268).
The subject of experiment [3] is Hepatitis C virus NS3 helicase. Briefly: HCV NS3 helicase inhibitors, primary screen, biochemical, fluorescence polarization, NIH Clinical Collection (AID 743270). Particulars: NS3 helicase binding to Cy5-dT15 DNA, stronger effect = higher value, concentration not given here.
Experiment [4] has as its target Single-stranded DNA-binding protein (Escherichia coli (strain K12)) (UniProt P0AGE0). The experiment can be described thus: E. coli SSB displacement from DNA, counter-screen for HCV NS3 helicase inhibitor project, biochemical, fluorescence polarization, NIH Clinical Collection (AID 743271; in the data active = inhibition above about 28%). Particulars: stronger effect = higher value, concentration not given here. Background: The purpose of a counterscreen is to sort out artefacts and off-target activity.

The nature of experiment [5]: fluorescence interference in NS3h assay format, artefact control for HCV NS3 helicase inhibitor project, biochemical, NIH Clinical Collection (AID 743272).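 Also: HCV NS3 helicase with a Cy5 labelled single stranded DNA probe.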 Particulars: fluorescence interference counterscreen, stronger effect = lower value.
The subject of experiment [6] is Aerobactin synthetase IucA (Klebsiella pneumoniae). The experiment can be described thus: IucA aerobactin synthetase inhibitors, biochemical, Tocris library, absorbance (AID 1345561).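 Also: 100% = enzyme without compound and 0% = no enzyme.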 Particulars: purified IucA enzyme assay, absorbance (OD) read-out; stronger effect = lower value;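 tested at 8 µM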.
A short description of experiment [7]: sensitizers of A549 cells to miR-34 induction, primary screen, imaging, A549 dox-inducible miR-34, nuclei and caspase counts (AID 1347080;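 active = compounds whose cell count with miR-34 switched on is under 0.7 times the count with it off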). Particulars: A549 miR-34 inducible, Hoechst nuclei count, 48 h.
The nature of experiment [8]: viability rescue of complex I mutant cybrids, primary screen, cell-based, galactose medium, ATP luminescence (AID 1645843;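 active = z-score of at least 1.8 in each of two replicates, scored against plate mean and spread of sample wells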;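 also: positive z means more ATP and so rescue of galactose-driven cybrid death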). Particulars: complex I mutant cybrid cells, 72 h, stronger effect = higher value.
A short description of experiment [9]: circadian clock period modulators, cell-based, LOPAC library, luminescence reporter (AID 2774).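 Also: values are relative to mean of DMSO wells on each plate.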 Particulars: circadian reporter cells, at 7 µM, actives lie on both sides.
The mark [10] stands for this setting: measured here: relative caspase fold change +Dox/-Dox.
Setting [11] is: measured here: total cells with miR-34 induction, stronger effect = lower value.
Setting [12] is: measured here: total cells without miR-34 induction.
Where [13] appears, read: stronger effect = lower value, cell number ratio, induced over uninduced.

Turning to `C=C(C)CN1CC[C@]23c4c5ccc(O)c4O[C@H]2c2[nH]c4ccccc4c2C[C@@]3(O)C1C5`, the parasite load remaining in experiment [1] was 2.83% (inactive). This molecule also gave a viability in experiment [1] of 29.3%. For the same molecule, the fluorescence ratio was 0.95 (inactive) in [2] and 0.93 (inactive) in experiment [5]. Also, the inhibition is -1.97% (inactive) in experiment [3] and 1.97% (inactive) in [4]. In experiment [6], the remaining activity is 92% (inactive). Further, the fold change in experiment [7] (stronger effect = lower value) was 0.859 (inactive); in experiment [7] (setting [10]), 0.814. The cell count is 5020 in experiment [7] (setting [11]) and 5850 in [7] (setting [12]). Besides, the z-score in [8] was -0.785 (inactive).
On to `COc1cc2c(cc1O)C(CCc1ccc(Cl)cc1)N(C)CC2` (stereo unspecified), for which the remaining activity in experiment [6] was 109% (inactive). The figures for the fold change in experiment [7] (setting [13]) and in [7] (setting [10]) were 0.951 (inactive) and 1.1, respectively. In addition, the cell count in [7] (setting [11]) was 7110; in experiment [7] (setting [12]), 7480. The z-score in [8] is -0.615 (inactive).
On to `CCCCCCC[n+]1ccc(-c2cc[n+](CCCCCCC)cc2)cc1`, for which, in [6], the remaining activity is 77% (inactive). The fold change in experiment [7] (setting [13]) is 1.13 (inactive); in experiment [7] (setting [10]) it was 1.23. Further, the values for the cell count in experiment [7] (setting [11]) and in experiment [7] (setting [12]) were 1940 and 1710, respectively. The z-score in experiment [8] was -1.1 (inactive).
Take `CC(C)(C)NCC(O)COc1cccc2[nH]c(C#N)cc12` (stereo unspecified): the remaining activity in experiment [6] is 115% (inactive). The fold change is 0.911 (inactive) in experiment [7] (setting [13]) and 1.8 in [7] (setting [10]). Further, the figures for the cell count in experiment [7] (setting [11]) and in experiment [7] (setting [12]) were 9030 and 9910, respectively. The z-score in [8] was 0.025 (inactive).
Turning to `C=C(C)[C@@H]1CCC(C)=C[C@H]1c1c(OC)cc(C)cc1OC`, the remaining activity in experiment [6] was 106% (inactive). The fold change in [7] (setting [13]) was 0.943 (inactive) and 0.926 (inactive); in [7] (setting [10]), 0.715 and 0.958. The cell count in [7] (setting [11]) was 5230 and 8980; in experiment [7] (setting [12]) it was 5540 and 9700. Further, in [8], the z-score was -0.105 (inactive).
On to `Oc1ccc2c3c1O[C@H]1c4oc5ccccc5c4C[C@@]4(O)C(C2)N(CC2CC2)CC[C@]314`, for which the remaining activity in experiment [6] is 104% (inactive). The fold change is 0.944 (inactive) in experiment [7] (stronger effect = lower value) and 0.874 in experiment [7] (setting [10]). Further, the cell count in experiment [7] (setting [11]) was found to be 9060; in [7] (setting [12]) it was 9600. Also, the z-score in [8] was -0.325 (inactive).
For `O=Cc1cn(Cc2ccc(Cl)cc2)c2ccccc12`, the remaining activity in experiment [6] is 119% (inactive). The figures for the fold change in [7] (setting [13]) and in experiment [7] (setting [10]) were 0.901 (inactive) and 1.34, respectively. Besides, the cell count was 4020 in experiment [7] (setting [11]) and 4470 in experiment [7] (setting [12]). In [8], the z-score is -0.645 (inactive).
As to `Cc1nc(N)sc1CCN`, the remaining activity in experiment [6] was 88.4% (inactive). Also, the fold change is 0.919 (inactive) in experiment [7] (setting [13]) and 1.01 in experiment [7] (setting [10]). Also, the cell count in [7] (setting [11]) turned out to be 8020; in [7] (setting [12]), 8730. Further, in [8], the z-score was 0.195 (inactive).
`CN(C(=O)Cc1ccc(Cl)c(Cl)c1)[C@H](CN1CCCC1)c1ccccc1`: in experiment [6], the remaining activity is 98.2% (inactive). Moreover, the fold change is 0.987 (inactive) in experiment [7] (setting [13]) and 0.762 in [7] (setting [10]). The cell count in [7] (setting [11]) worked out at 7540; in [7] (setting [12]) it was 7640. Also, the z-score in experiment [8] is -0.625 (inactive).
As for `O=C(O)CCC(CP(=O)(O)O)C(=O)O` (stereo unspecified), the remaining activity in experiment [6] was 113% (inactive). The fold change in [7] (setting [13]) was 0.917 (inactive); in [7] (setting [10]), 0.521. Further, the cell count in experiment [7] (setting [11]) stood at 9040; in experiment [7] (setting [12]) it was 9860. In experiment [8], the z-score is -0.22 (inactive).
As to `CCN(CC)CCO[C@H]1CC[C@@]2(C)C(=CC[C@@H]3[C@@H]2CC[C@]2(C)C(=O)CC[C@@H]32)C1`, the remaining activity in experiment [6] was 113% (inactive). Moreover, the fold change in [7] (setting [13]) is 0.896 (inactive) and 0.878 (inactive); in experiment [7] (setting [10]), 0.558 and 0.739. Besides, the cell count in [7] (setting [11]) was 5320 and 6330; in experiment [7] (setting [12]), 5930 and 7220. Further, the z-score in [8] was -0.79 (inactive).
Take `CN1C2CCC1CC(OC(c1ccccc1)c1ccc(Cl)cc1)C2` (stereo unspecified): the period change in experiment [9] was 0.035 h (inactive). Also, the remaining activity in experiment [6] was 92.9% (inactive). The fold change is 0.909 (inactive) in experiment [7] (setting [13]) and 1.16 in [7] (setting [10]). Also, the cell count in experiment [7] (setting [11]) was found to be 4530; in experiment [7] (setting [12]) it was 4990. In experiment [8], the z-score is -1.1 (inactive).
`Oc1ccc2c3c1O[C@H]1c4[nH]c5ccccc5c4C[C@@]4(O)C(C2)N(CC2CC2)CC[C@]314`: in experiment [1], the parasite load remaining was 46.5% (inactive). The viability in experiment [1] is 62.3%. The fluorescence ratio in experiment [2] is 0.91 (inactive); in [5] it was 0.89 (inactive). Moreover, the inhibition in experiment [3] is -1.19% (inactive); in [4], -0.1% (inactive). In addition, in experiment [6], the remaining activity was 101% (inactive). Also, the values for the fold change in experiment [7] (stronger effect = lower value) and in [7] (setting [10]) were 1.03 (inactive) and 0.989, respectively. Also, the cell count worked out at 8920 in experiment [7] (setting [11]) and 8700 in experiment [7] (setting [12]). For the same molecule, the z-score in [8] is 0.53 (inactive).

The viability is the share of living cells, or the viability signal relative to a control. Usually inhibition stands for the drop in the measured response relative to a control, in per cent. Usually remaining activity stands for the signal under treatment as a percentage of the control signal.
